Results published in the supplement of paper PMC13380429.

System: Vero E6 infected with SARS-CoV-2
Test: inhibition of SARS-CoV-2 cytopathic effect; higher = more antiviral protection, active = above 15
Details: 48 h

Measured: inhibition of SARS-CoV-2 cytopathic effect

CC(C)(C)NC[C@H](O)COc1nsnc1N1CCOCC1 [timolol]
inactive: 1 nM -1.77% | 8.33 nM 0.61% | 100 nM -1.85% | 833.33 nM 3.77% | 10000 nM 0.96%

O=C(O)c1cc(O)c2c3nc4ccccc4oc-3cc(=O)c2n1 [pirenoxine]
inactive: 1 nM 0.17% | 8.33 nM 3.09% | 100 nM 2.36% | 833.33 nM -0.17% | 10000 nM 3.17%

CCOCc1nc2c(N)nc3ccccc3c2n1CC(C)(C)O [resiquimod]
inactive: 1 nM 2.06% | 8.33 nM 3.82% | 100 nM 1.55% | 833.33 nM 1.03% | 10000 nM -1.23%

Cn1cnc2c(F)c(Nc3ccc(Br)cc3F)c(C(=O)NOCCO)cc21 [binimetinib]
inactive: 1 nM 3.85% | 8.33 nM -3.38% | 100 nM -9.91% | 833.33 nM -10.1% | 10000 nM -12%

C/C(=C\C(N)C(=O)O)CP(=O)(O)O (stereo not given)
inactive: 1 nM -2.33% | 8.33 nM -2.58% | 100 nM 0.17% | 833.33 nM 5.33% | 10000 nM -3.57%

CN(C)CC/C=C1/c2ccccc2COc2ccccc21 [doxepin]
inactive: 1 nM -0.79% | 8.33 nM 1.36% | 100 nM 1.85% | 833.33 nM -1.94% | 10000 nM -2.1%

C/C=C(/C)C(=O)O[C@H]1[C@H](OC(C)=O)[C@@]2(CO)C(CC1(C)C)C1=CCC3[C@@]4(C)CCC(O[C@@H]5O[C@H](C(=O)O)[C@@H](O[C@@H]6O[C@H](CO)[C@@H](O)[C@H](O)[C@H]6O)[C@H](O)[C@H]5O[C@@H]5O[C@H](CO)[C@@H](O)[C@H](O)[C@H]5O)[C@](C)(CO)C4CC[C@@]3(C)[C@]1(C)C[C@H]2O.C/C=C(\C)C(=O)O[C@H]1[C@H](OC(C)=O)[C@@]2(CO)C(CC1(C)C)C1=CCC3[C@@]4(C)CCC(O[C@@H]5O[C@H](C(=O)O)[C@@H](O[C@@H]6O[C@H](CO)[C@@H](O)[C@H](O)[C@H]6O)[C@H](O)[C@H]5O[C@@H]5O[C@H](CO)[C@@H](O)[C@H](O)[C@H]5O)[C@](C)(CO)C4CC[C@@]3(C)[C@]1(C)C[C@H]2O (stereo not given in full) [escin]
inactive: 1 nM -2.05% | 8.33 nM -1.77% | 100 nM -0.38% | 833.33 nM -4.84% | 10000 nM -27.8%

CC(C)NCC(O)c1ccc(N)c(C#N)c1 (stereo not given) [cimaterol]
inactive: 1 nM 6.86% | 8.33 nM 6.95% | 100 nM 10.5% | 833.33 nM 3.99% | 10000 nM 4.49%

CO[C@H]1CC[C@H](N(c2cc(C3=CCCCC3)sc2C(=O)O)C(=O)[C@H]2CC[C@H](C)CC2)CC1
inactive: 1 nM 0.5% | 8.33 nM 0.07% | 100 nM -0.07% | 833.33 nM 0.31% | 10000 nM 0.21%

CC1CCc2cc(F)cc3c(=O)c(C(=O)O)cn1c23 (stereo not given) [flumequine]
inactive: 1 nM -0.77% | 8.33 nM 0.46% | 100 nM -0.95% | 833.33 nM -0.27% | 10000 nM -0.64%

c1ccc2c(c1)CCC[C@H]2Nc1nc2ccccc2[nH]1
inactive: 1 nM 2.74% | 8.33 nM 2.66% | 100 nM 1.8% | 833.33 nM -1.92% | 10000 nM -0.48%

Cn1ncc(Cl)c1-c1cc(C(=O)N[C@H](CN)Cc2ccc(F)c(F)c2)oc1Cl [uprosertib]
inactive: 1 nM -2.98% | 8.33 nM -0.16% | 100 nM -1.46% | 833.33 nM 0.21% | 10000 nM -3.53%

C=CCN(C)CCCCCCOc1ccc(C(=O)c2ccc(Br)cc2)c(F)c1
inactive: 1 nM 0.63% | 8.33 nM 1.12% | 100 nM 2.12% | 833.33 nM 0.47% | 10000 nM 13.8%

COc1ccc(-c2cc(=S)ss2)cc1 [anethole-trithione]
inactive: 1 nM 1.7% | 8.33 nM -0.29% | 100 nM 1.29% | 833.33 nM -1.2% | 10000 nM 2.76%

CCOc1ccc(C(=O)OCCN(CC)CC)cc1 [parethoxycaine]
inactive: 1 nM 0.82% | 8.33 nM -3.01% | 100 nM -2.92% | 833.33 nM -0.3% | 10000 nM -0.09%

C#C[C@]1(O)CC[C@H]2[C@@H]3CCC4=C(CCC(=O)C4)[C@H]3CC[C@@]21C [noretynodrel]
inactive: 1 nM 0.57% | 8.33 nM 0.96% | 100 nM 1.22% | 833.33 nM -5.6% | 10000 nM 0.57%
